The results in this text go back to PubChem BioAssay (NCATS).

Holding throughout (assay): qHTS profiling for inhibitors of Plasmodium falciparum proliferation (AID 504749); note: nearly all actives have a fitted effect of over 60% in size
Details in all cases: P. falciparum in erythrocytes, SYBR Green DNA, 72 h; series mostly up to 28.7 µM

One assay concerns C2A. An outline of the steps: (§1)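 P. falciparum-infected erythrocytes (0.3% parasitemia, 2.5% hematocrit final) were exposed to compounds for 72 h at 37 C in 5% CO2, then lysed with SYBR Green buffer overnight at room temperature; parasite DNA fluorescence was normalized to artemisinin and DMSO controls.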
For a further assay, the system named is CP247. An outline of the steps: as §1
A further assay concerns ATS95. An outline of the steps: as §1
Another assay has as its system CP185. In outline:
as §1

The next assay concerns CP192. In outline:
as §1

The next assay has as its system CP194. In outline: as §1
The subject of the next assay is CP201. In outline:
as §1

Another assay deals with CP203. In outline: as §1
The subject of another assay is CP211. An outline of the steps: as §1
The next assay concerns CP215. In outline:
as §1

The subject of the next assay is CP217. In outline: as §1
For the next assay, the system named is CP237. In outline:
as §1

The subject of another assay is CP238. An outline of the steps: as §1
A further assay relates to CP250. An outline of the steps:
as §1

Another assay concerns CP252. An outline of the steps: as §1
In the next assay the test system is CP262. In outline: as §1
The test system of a further assay is CP256. An outline of the steps:
as §1

A further assay deals with CP260. An outline of the steps:
as §1

Structures are written as SMILES. Results filed as inconclusive are left out. Activity calls are given as the source filed them. Calls come from the whole dose curve; as a rule, active = well fitted inhibition curve with a large enough effect; inconclusive = small, poorly fitted or top-dose-only effect; inactive = flat fitted curve, though single readings scatter.
Potency is the fitted concentration of half-maximal effect.

Take `COC(=O)C(c1ccccc1Cl)N1CCc2sccc2C1` (configuration not stated): the Potency entry in the assay on C2A and with CP247 was “inactive” throughout.

For the compound `COc1cc(O)c(C(=O)c2ccccc2)cc1S(=O)(=O)O`, the Potency entry in the assay on ATS95, in the assay with C2A, in the assay on CP185, in the assay on CP192, in the assay on CP194 and with CP201 was “inactive” throughout. Also, the Potency result in the assay on CP203, in the assay with CP211, in the assay on CP215, in the assay on CP217, with CP237 and in the assay on CP238 was “inactive” in each case. Moreover, the Potency entry with CP247, with CP250, in the assay on CP252 and in the assay on CP262 was “inactive” each time.

`CC(=O)O[C@H]1C[C@@H]2CC[C@@H]3[C@H](CC[C@@]4(C)[C@H]3C[C@H]([N+]3(C)CCCCC3)[C@@H]4OC(C)=O)[C@@]2(C)C[C@@H]1N1CCCCC1`: the Potency entry in the assay on CP194 and in the assay on CP247 was “inactive” in each case.

For the compound `CC(C)(C)CC(C)(C)c1ccc(O)c(-n2nc3ccccc3n2)c1`, the Potency entry with CP192, in the assay with CP194, in the assay on CP201, in the assay on CP203, with CP211 and with CP215 was “inactive” each time. For the same compound, the Potency entry with CP262 is “inactive”. For the same compound, the Potency in the assay on CP247 was 11.2 µM (active).

`CC1CCc2c(N3CCC(O)CC3)c(F)cc3c(=O)c(C(=O)O)cn1c23` (configuration not stated): the Potency entry in the assay on ATS95, in the assay with C2A, in the assay on CP192, with CP194, with CP201 and in the assay on CP211 was “inactive” throughout. In addition, the Potency result with CP250 and in the assay on CP256 was “inactive” in each case. Moreover, the Potency in the assay with CP260 is 12.6 µM (active).
